Screens deposited in PubChem by National Center for Advancing Translational Sciences (NCATS).
Rows were chosen to be rich in hits. Some 15% of all compounds tested hit in one or more screens of this group.
ELG1 repair inh: ELG1-dependent DNA repair inhibition. 2.3% of 330,000 active. AID 504467. HEK293T ELG1-luciferase reporter, luminescence, 16 h; DNA damage induced by 5-fluorouridine. Potency, µM (series often up to 46.1 µM), for the others: at the highest dose activity change, negative = inhibition, most hits filed as inhibitors; note: nearly all actives have a fitted effect of over 55% in size
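Quantitative HTS, concentration-response format. 2,000 cells/well co-treated with 5-fluorouridine and compound, 16 hr in 5% CO2 at 37 °C; ONE-Glo luminescence read after 30 min.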
TDP1 cell noCPT: qHTS for Inhibitors of human tyrosyl-DNA phosphodiesterase 1 (TDP1): qHTS in cells in absence of CPT | DT40 Tdp1-/- hTDP1 cells, no CPT, ATP luminescence, 48 h | Potency, µM (highest dose often 46.2 µM), without a hit: at the top dose activity change, negative = growth inhibition, most hits filed as inhibitors | 15% of 420,000 active | AID 686978, 2013; note: nearly all actives have a fitted effect of over 55% in size
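Cells were dispensed at 400 per well, compounds added by pin tool, plates incubated ≥48 hr at 37 °C, then CellTiter-Glo added for 30 min at room temperature before luminescence reading. Line: DT40 Tdp1-/- complemented with hTDP1; camptothecin omitted.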
RORg inh: inhibitors of mouse ROR gamma transcriptional activity; Drosophila S2 Gal4-RORgamma UAS-luciferase reporter, 20 h; Potency, µM (highest dose often 53.6 µM), inactives show top-dose activity change, negative = inhibition, most hits filed as inhibitors; 5.4% of 310,000 active; AID 2551; note: nearly all actives have a fitted effect of over 60% in size
Target sequence (P51450 whole entry, looked up, the tested form may be a part): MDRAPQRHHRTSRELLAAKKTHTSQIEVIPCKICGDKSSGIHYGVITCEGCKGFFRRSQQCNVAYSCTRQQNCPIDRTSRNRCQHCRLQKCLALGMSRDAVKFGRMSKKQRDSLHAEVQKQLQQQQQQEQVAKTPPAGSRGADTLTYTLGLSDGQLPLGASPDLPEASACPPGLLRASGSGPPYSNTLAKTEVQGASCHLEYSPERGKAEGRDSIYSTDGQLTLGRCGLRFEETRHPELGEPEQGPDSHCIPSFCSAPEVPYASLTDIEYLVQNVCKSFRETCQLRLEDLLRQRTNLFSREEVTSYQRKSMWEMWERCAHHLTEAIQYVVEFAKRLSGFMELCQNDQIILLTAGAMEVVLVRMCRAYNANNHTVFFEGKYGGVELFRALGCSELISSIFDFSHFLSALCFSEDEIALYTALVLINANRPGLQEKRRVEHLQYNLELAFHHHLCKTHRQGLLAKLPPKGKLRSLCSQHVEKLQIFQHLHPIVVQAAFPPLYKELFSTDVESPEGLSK
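Drosophila Schneider cells stably carrying a metallothionein-driven Gal4 DBD–ROR gamma fusion and a UAS-Photinus luciferase reporter were exposed to compound for 1 hr, then induced with copper sulfate (700 uM final) for 20 hr at ambient temperature before luminescence reading.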
DT40 TDP1 CPT: DT40-hTDP1 cell growth loss with CPT. AID 686979. Potency, µM (highest dose often 46.2 µM), for the others: at the top dose activity change, negative = growth inhibition, usual class: inhibitors. chicken DT40 Tdp1-/-;hTDP1 cells + 20 nM CPT, ATP luminescence, 48 h. 12% of 420,000 active; note: nearly all actives have a fitted effect of over 55% in size
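Chicken DT40 Tdp1-/- cells stably complemented with human TDP1 were seeded at 400 cells/well in medium containing 20 nM camptothecin, exposed to pin-transferred compounds, and grown at 37 °C for at least 48 hr. Viability was read as ATP luminescence.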
VP16 counter: Gal4-VP16 reporter inhibition counter-screen; Drosophila S2 Gal4-VP16 UAS-luciferase, luminescence, 20 h; Potency, µM (top dose mostly 53.6 µM), inactives show at the top dose activity, negative = inhibition, most hits filed as inhibitors; 3.5% of 310,000 active; AID 2546;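 note: Gal4-VP16 expression switched on by copper sulfate through the metallothionein promoter; nearly all actives have a fitted effect of over 50% in size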
ALOX12 inh: inhibitors of human 12S-lipoxygenase ALOX12 | P18054 | purified 12hLO, xylenol orange hydroperoxide absorbance | Potency, µM (top dose mostly 108 µM), without a hit: top-dose activity change, negative = inhibition, usual class: inhibitors | 1.1% of 580,000 active | AID 1671190
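Purified human 12hLO (150 nM final) in 25 mM Hepes, 0.01% Triton X-100, pH 7.0 was preincubated 15 min at room temperature with compound. Then 40 uM arachidonic acid was added, 30 min. Hydroperoxide was read by Fe-XO absorbance ratio 573/405 nm.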
* = called active by the depositor; ? = inconclusive; . = no result given; [ ] = another dose, or the depositor's remark. Calls come from the whole dose curve; as a rule, active = well fitted curve in the direction sought with a large enough effect; inconclusive = small, poorly fitted or top-dose-only effect, or another doubt; inactive = no such curve, though single readings can be large; an effect the other way counts as inactive or inconclusive. % is set by controls: 0 for no effect and ±100 for the full control effect; potency is the fitted concentration of half-maximal effect.

SMILES	ELG1 repair inh	TDP1 cell noCPT	RORg inh	DT40 TDP1 CPT	VP16 counter	ALOX12 inh
CCOc1ccccc1NC(=S)NCc1ccccc1	-1.8%	?	7.08µM*	10.3µM*	8.91µM*	22.4%
Cc1ccc(CNc2nc3nc(C)c(CCC(=O)Nc4cccc5ccccc45)c(=O)n3[nH]2)cc1	.	.	.	.	.	-23.4%
COC(c1ccc(Cl)cc1)(c1ccc(Cl)cc1)C(Oc1nccc(C)n1)C(=O)O (configuration not stated)	-26.3%	-10.9%	?	-14.6%	-9.6%	15.8%
O=C1c2ccccc2C(=O)C1c1ccncc1	?	23.1µM*	?	?	11.2µM*	?
CC(C)c1ccc(NC(=S)NNC(=O)C2CC2)cc1	3.1%	14.6%	-42.8%	-1.6%	-27.3%	0.0%
C/C(N)=C(/C#N)C(=O)CSc1nnc(Nc2c(C)cccc2C)s1	0.0%	-3.0%	4.9%	2.2%	-0.9%	-16.1%
CCCNC(=O)C1(C)CCCN(C(=O)COc2ccc(C(C)(C)C)cc2)C1 (configuration not stated)	.	16.4µM*	.	29.1µM*	.	2.5%
CCc1nc(OCc2ccccc2)c2sc3nc4c(cc3c2n1)COC(C)(C)C4	0.9%	?	7.3%	29.1µM*	7.9%	-7.9%
Cc1cccc(-c2ncc(CN3CCN(C4CCCC4)C(CCO)C3)cn2)c1 (configuration not stated)	12.2%	2.3%	34.1%	8.0%	-9.0%	5.1%
Nc1nccnc1C(=O)NCc1ccnc(OCc2ccccc2)c1	.	.	.	.	.	33.3%
C=CCNC(=O)NC(=O)CN(C)C(C)c1ccccc1OC (configuration not stated)	.	.	.	.	.	25.5%
COc1ccc(NC(=O)c2cc(-c3cc(Cl)ccc3OC)n[nH]2)cc1OC	.	?	.	20.6µM*	.	-5.6%
CCN(CC(=O)Nc1ccccc1Br)Cc1nc2ccccc2c(=O)[nH]1	?	?	11.2µM*	?	?	25.8%
Cc1ccc(NC(=O)CC2SC(=O)N(c3ccccc3)C2=O)cc1 (configuration not stated)	17.9%	7.31µM*	?	9.2µM*	?	?
Cc1noc(C)c1COc1ccc(C(=O)OCC(=O)Nc2ccc(S(N)(=O)=O)cc2)cc1	4.2%	16.4µM*	.	?	.	164.6%
Fc1cccc(CSc2nnc(-c3c[nH]c4ccccc34)n2C2CC2)c1F	.	.	.	.	.	-6.7%
CNc1oc(/C=C/c2cc(OC)c(OC)c(OC)c2)nc1C#N	.	23.1µM*	.	?	.	3.9%
O=C(CSc1cccc[n+]1[O-])Nc1cc([N+](=O)[O-])ccc1Cl	3.6%	-3.5%	-17.2%	2.7%	-8.4%	-6.5%
CCCc1noc(-c2ccn3c(CNC(=O)c4ccccc4F)nnc3c2)n1	.	.	.	.	.	50.1µM*
CCOc1ccc(C(=O)COC(=O)CCC(=O)c2ccc(Cl)cc2)cc1	.	.	.	.	.	11.3%
CCC(C)S(=O)(=O)c1oc(-c2ccc(F)cc2)nc1S(=O)(=O)c1ccc(F)cc1 (configuration not stated)	.	1.03µM*	.	0.581µM*	.	-13.6%
O=C(C[C@@H]1C[C@H]2O[C@H](CNCc3cnccc3C(F)(F)F)[C@@H](O)[C@H]2O1)N1CCOCC1	.	.	.	.	.	57.9%
COc1ccccc1NC(=O)c1cc(-c2ccc(C)o2)nc2ccccc12	1.2%	?	36.4%	?	-8.4%	?
CCCCOCCCNC(=O)C[C@@H]1C[C@@]2(C(=O)OC)CC(C)(C)CC=C2N(Cc2ccco2)C1=O	.	23.1µM*	.	20.6µM*	.	9.6%
Cc1ccc(C(C)C)cc1S(=O)(=O)NCc1ccccn1	?	?	14.1µM*	-2.4%	?	0.0%
SMILES	ELG1 repair inh	TDP1 cell noCPT	RORg inh	DT40 TDP1 CPT	VP16 counter	ALOX12 inh
CN1CCN(C(=O)c2ccc(CSc3nc4ccncc4n3Cc3ccc(F)cc3)cc2)CC1	4.4%	-29.7%	14.0%	-14.3%	-6.1%	23.0%
COc1ccc(-c2ccc(CN3C(C(C)C)C(=O)N(Cc4cn(CC5CCCCC5)nn4)CCS3(=O)=O)cc2)cc1 (configuration not stated)	.	16.4µM*	.	14.6µM*	.	-0.8%
Cc1cs/c(=N/C(=S)Nc2ccccc2)n1C	?	-3.3%	1.58µM*	8.4%	10µM*	-23.6%
O=C(NCc1cccc(Br)c1)c1cccn1-c1nnc(N2CCCCC2)s1	.	14.6µM*	.	?	.	-6.0%
Cc1ccc(-c2cc(C(=O)Nc3cc(F)ccc3F)c3ccccc3n2)o1	.	.	.	.	.	7.94µM*
COc1ccccc1N1CCN(C(=O)CCc2nnc3ccc(N4CCOCC4)nn23)CC1	-7.5%	2.5%	1.0%	-17.5%	1.5%	11.0%
COCc1nc(C2CCCN(C(=O)c3ccncc3)C2)no1 (configuration not stated)	.	.	.	.	.	19.4%
Cc1cccc(CSc2nnc(CCCCCNC(=O)OC(C)(C)C)o2)c1	?	16.4µM*	?	?	?	0.0%
CN(C)CCCN(C(=O)COc1ccc(Cl)cc1)c1nc2ccc(F)cc2s1	20.9%	-21.4%	-40.2%	-10.7%	-24.3%	?
O=C(/C=C/c1ccc(OCc2ccccc2)cc1)c1ccccc1	.	.	.	.	.	-5.7%
Oc1ccc(C[C@H]2CNCCN2CC2(c3ccccc3)CC2)cc1	0.4%	?	.	20.6µM*	.	-27.1%
Cc1cccc(NC(=O)c2ccc3nc(C)c(C)nc3c2)n1	.	.	.	.	.	-6.4%
CC(C)C(c1nnnn1CCc1ccccc1)N1CCOCC1 (configuration not stated)	-0.5%	-1.2%	27.3%	8.4%	-2.8%	?
O=C(COc1ccc(F)cc1Cl)Nc1cccc(S(=O)(=O)N2CCCC2)c1	?	-25.7%	.	?	.	-9.8%
CCOC(=O)c1cc(-c2ccccn2)nc2c1c(=O)[nH]c(=O)n2CCOC	.	.	.	.	.	-27.2%
Cc1nccn1CCNC(=O)CCC[C@@H]1[C@H]2CCCN3CCC[C@@H](CN1C(=O)c1cccnc1)[C@@H]23	.	.	.	.	.	70.0%
CCCN(CCC)C(=O)C1CCCN(S(=O)(=O)c2cc(Br)cc3c2N(C(=O)CC)CC3)C1 (configuration not stated)	.	20.6µM*	.	?	.	1.4%
CNC(=O)c1cc(=O)n(CC(=O)Nc2cccc(C#N)c2)c2ccccc12	.	.	.	.	.	6.2%
CC1=C(C(=O)OC(C)C)C(c2cccc([N+](=O)[O-])c2)n2c(cc(=O)[nH]c2=S)N1 (configuration not stated)	5.9%	-18.3%	12.6µM*	-24.0%	-18.2%	?
